Bioassay records from PubChem BioAssay.
RORgamma inh: qHTS for inhibitors of ROR gamma transcriptional activity. Nuclear receptor ROR-gamma (Mus musculus), P51450. Drosophila S2 Gal4-RORgamma UAS-luciferase reporter, 20 h. Potency, µM (top dose mostly 53.6 µM), inactives show at the highest dose activity change, negative = inhibition, actives largely listed as inhibitors. actives 5.4% (n = 310,000). AID 2551, 2010; also: potency is read from the fitted curve at half-maximal effect; % is scaled to controls: 0 for no effect and ±100 for the full control effect; nearly all actives have a fitted effect of over 60% in size
Target sequence (P51450 whole entry, looked up, the tested form may be a part): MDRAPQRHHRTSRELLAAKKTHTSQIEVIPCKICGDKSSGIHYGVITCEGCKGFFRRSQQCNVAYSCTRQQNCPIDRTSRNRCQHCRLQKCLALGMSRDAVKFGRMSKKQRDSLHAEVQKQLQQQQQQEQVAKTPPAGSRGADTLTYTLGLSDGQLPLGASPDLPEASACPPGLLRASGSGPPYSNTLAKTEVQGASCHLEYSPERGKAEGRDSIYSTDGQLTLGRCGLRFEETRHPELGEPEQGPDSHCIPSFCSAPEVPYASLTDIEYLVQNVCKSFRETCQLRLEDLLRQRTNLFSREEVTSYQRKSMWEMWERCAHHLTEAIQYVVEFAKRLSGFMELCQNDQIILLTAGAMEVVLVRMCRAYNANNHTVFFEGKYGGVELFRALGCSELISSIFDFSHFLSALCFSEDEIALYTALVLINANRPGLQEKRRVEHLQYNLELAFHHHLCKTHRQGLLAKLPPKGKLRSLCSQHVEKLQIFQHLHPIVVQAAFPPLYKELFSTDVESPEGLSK
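Stable Schneider cell line, Gal4 DNA-binding domain fused to ROR gamma, UAS-luciferase. Cmpd 1 hr RT → CuSO4 700 uM final → 20 hr RT → luciferase reagent 10 min → luminescence.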
MCF10A rereplic: A quantitative high throughput screen for small molecules that induce DNA re-replication in MCF 10a normal breast cells | MCF 10A DNA re-replication, Hoechst nuclear intensity, 48 h | Potency, µM (titrated, usually from 46.1 µM), for inactives: at the highest dose activity, positive = re-replication, usual class: activators | actives 2.9% (n = 350,000) | AID 624296, 2012; also: potency is read from the fitted curve at half-maximal effect; % of control where 0% means no effect; nearly all actives have a fitted effect of over 50% in size
IL-1B inflam inh: qHTS for Inhibitors of Inflammasome Signaling: IL-1-beta AlphaLISA Primary Screen | THP-1 LPS/ATP IL-1B secretion, AlphaLISA, 16 h; hits give low values | activity change, % at 57.5 µM | actives 4.7% (n = 360,000) | AID 743279, 2014; in the data active = activity change below about -50%; inconclusive = mostly about -30% to -49%; also: % is scaled to controls: 0 for no effect and ±100 for the full control effect
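Secreted IL-1B measured by AlphaLISA bead assay after 16 h compound exposure of THP-1 cells; compounds (final up to 57.5 uM) added 1 h before LPS (250 ng/mL) and ATP (1.25 mM) stimulation; lower signal means less secretion.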
VP16 counter: VP16 counterscreen qHTS for inhibitors of ROR gamma transcriptional activity; Potency, µM (top dose mostly 53.6 µM), without a hit: at the highest dose activity, negative = inhibition, most hits filed as inhibitors; Drosophila S2 Gal4-VP16 UAS-luciferase, luminescence, 20 h; actives 3.5% (n = 310,000);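 also: Gal4-VP16 expression switched on by copper sulfate through the metallothionein promoter; potency is read from the fitted curve at half-maximal effect; % is scaled to controls: 0 for no effect and ±100 for the full control effect; nearly all actives have a fitted effect of over 50% in size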
SW480 rerep: A quantitative high throughput screen for small molecules that induce DNA re-replication in SW480 colon adenocarcinoma cells | Potency, µM (series often up to 46.1 µM), inactives show top-dose re-replication activation, actives largely listed as activators | AID 624297, 2012 | actives 1.8% (n = 340,000) | SW480 DNA re-replication, Hoechst DNA content imaging, 48 h; also: potency is read from the fitted curve at half-maximal effect; % of control where 0% means no effect; nearly all actives have a fitted effect of over 55% in size
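Image-based DNA-content assay: after two days of treatment, nuclei were labelled with the DNA dye Hoechst and imaged, and hits were compounds raising the count of nuclei showing high fluorescence intensity.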
An asterisk follows results filed as active; ? = inconclusive; / = no result shown; [ ] = remark or other dose. The list is not random: actives were taken first. Their share in the collection is about 11%. Unless noted, calls follow the shape of the dose curve; as a rule, active = well fitted curve in the direction sought with a large enough effect; inconclusive = small, poorly fitted or top-dose-only effect, or another doubt; inactive = no such curve, though single readings can be large; an effect the other way counts as inactive or inconclusive.

SMILES | RORgamma inh | MCF10A rereplic | IL-1B inflam inh | VP16 counter | SW480 rerep
COc1ccccc1NS(=O)(=O)c1cccc(N=C2N=C(N)c3ccccc32)c1 | 15.8% | 23.8% | -66.2* | ? | 3.6%
COc1cccc(COC(=O)C2CCN(C(=O)c3ccc(F)cc3)CC2)c1OC | / | 1.2% | 1.0 | / | -5.5%
O=C(NNC(=O)c1ncc(Cl)c(Cl)c1Cl)c1ccc(F)cc1 | 7.08µM* | ? | 21.2 | 5.01µM* | 29.8%
O=C(CCCN1C(=O)/C(=C/c2ccccc2Cl)SC1=S)NNC(=O)c1ccncc1 | ? | 13µM* | ? | 10µM* | -30.9%
COc1cccc(N2CCN(C(=O)c3ccc(CS(=O)c4ccccc4C)o3)CC2)c1 (configuration not stated) | -34.1% | ? | 27.5 | -8.6% | 5.8µM*
CC1(C(=O)NS(=O)(=O)c2ccc(F)cc2F)CCN1C(=O)Cc1cc(F)ccc1F (configuration not stated) | / | / | 11.2 | / | /
CCOc1ccc2c(c1)C(C)=CC(C)(C)N2S(=O)(=O)c1ccc(C)cc1 | 3.98µM* | 23.0% | 26.2 | ? | 13µM*
CCOc1ccc(OCCCC(=O)Nc2nc3ccccc3[nH]2)cc1 | -38.8% | -2.3% | 8.6 | 0.6% | -6.1%
CC(C)Oc1ccc2ccccc2c1CNC[C@H]1O[C@@H](n2ccc(N)nc2=O)[C@H](O)[C@@H]1O | / | / | 18.1 | / | /
CNS(=O)(=O)c1cccc(C(=O)Nc2cccc(Cl)c2)c1 | ? | -1.9% | 3.2 | 28.1% | -0.9%[9.22 µM]
N#C/C(=C\c1cccc([N+](=O)[O-])c1)c1ccccn1 | 38.2% | 7.6% | -88.1* | 9.4% | 22.4%
Cc1ccc([N+](=O)[O-])cc1S(=O)(=O)N(C(=O)c1ccncc1)c1ccc2oc3c(c2c1)CCCC3 | -24.8% | ? | -0.5 | -9.1% | -7.0%
O=C(c1cc(C(F)(F)F)cc(C(F)(F)F)c1)N1CCC2(CCCN(Cc3nccs3)C2)CC1 | 2.7% | / | / | -10.1% | /
COC(=O)C[C@H]1CC[C@H](NC(=O)Nc2ccccc2F)[C@@H](CO)O1 | / | / | -7.8 | / | /
CCc1nc2c(OCCc3cccc(OC)c3)cccn2c1N(C=O)Cc1ccc(OC)cc1 | / | / | -12.5 | / | /
CCCOC(C(=O)OC1CCN(C)CC1)(c1ccccc1)c1ccccc1 | -25.2% | ? | / | 1.1% | ?
O=C(OCc1ccc([N+](=O)[O-])cc1Cl)c1cnccn1 | / | -13.3% | -5.4 | / | -6.2%
CCCc1cn(CC(C)n2c(=O)c3ccccc3n2Cc2cc(C(C)C)no2)nn1 (configuration not stated) | / | / | -19.1 | / | /
O=C(NC1CC1)c1ccc(S(=O)(=O)NCC2CCCCC2)cc1 | 11.8% | 5.8µM* | 44.1 | -2.1% | 0.1%
CC1=CC(C)(C)n2c(O)c(N=N)c3cc(C)cc1c32 | -11.2% | ? | -60.4* | -16.3% | 15.0%
COc1ccc(C(=O)NN/C(C)=C/C(=O)C(F)(F)C(F)(F)C(F)(F)F)cc1 | 5.62µM* | ? | 11.4 | 5.62µM* | -2.7%
COC(=O)c1ccc(NC(=S)NC(=O)c2cccnc2)cc1 | ? | -15.3% | 25.0 | ? | -1.1%
Cc1ccc(Nc2c(-c3ccccn3)nc3cccc(C)n23)cc1 | 4.47µM* | ? | ? | ? | 1.3%
Cc1nn2c(SCC(=O)c3cccs3)cc(C(C)(C)C)nc2c1-c1ccccc1 | 10µM* | 19.1% | 26.2 | 7.08µM* | ?
CCNC1=C(Cl)C(=O)c2ccccc2C1=O | ? | ? | 15.1 | -3.2% | ?
SMILES | RORgamma inh | MCF10A rereplic | IL-1B inflam inh | VP16 counter | SW480 rerep
O=C(Nc1ccccn1)c1ccc(C(=O)Nc2ccccn2)cc1 | 0.4% | -5.6% | 11.2 | 11.9% | -7.8%
Cc1nn(-c2ccccc2)c(-c2ccccc2[N+](=O)[O-])c1CC#N | / | / | 9.6 | / | /
CCC(=O)N1CCC1(C)C(=O)Nc1cc(-c2ccccc2)nn1C (configuration not stated) | / | / | -6.6 | / | /
Cc1cccc(C(=O)NCC(=O)N2CCC2)c1 | / | 20.0% | -7.1 | / | 4.3%
COc1ccc(CN(C)Cc2cc(=O)oc3cc(C)c(C(C)C)cc23)cc1OC | 6.5% | ? | -57.7* | 4.5% | ?
Cc1ccc(NC(=S)NC(NC(=O)C(C)(C)C)C(Cl)(Cl)Cl)c(C)c1 (configuration not stated) | 12.6µM* | 3.0% | -9.7 | -25.3% | 2.8%
Cc1ccc(CC#N)c(-c2c(CC#N)ccc(C)c2C)c1C | / | / | 21.3 | / | /
Oc1c(CN2CCc3ccccc3C2)cc(Cl)c2cccnc12 | 0.794µM* | ? | 30.6 | 1.12µM* | 1.8%
CCN(CC)CCNC(=O)c1ccc(N2CCCCC2)c(NS(=O)(=O)c2ccc(C)cc2)c1 | -43.5% | 5.5% | -28.3 | 6.7%[0.365 µM] | 25.9µM*
CC(=O)c1c(C)[nH]c(C(=O)N2CCN(c3cc(Cl)ccc3C)CC2)c1C | 5.3% | 10.3µM* | 21.2 | -2.9% | 9.2µM*
Cc1ccccc1Oc1cc(-n2ncc(Cl)c(Cl)c2=O)ncn1 | 1.12µM* | 0.731µM* | -105.6* | 3.16µM* | ?
O=C(NC(=S)N1CCOCC1)c1ccccc1Cl | 2.82µM* | 0.7% | -2.2 | ? | -4.5%
O=C(c1cc(C2CC2)nn1-c1ccccc1)N1CCN(Cc2c(F)cccc2Cl)CC1 | / | 12.7% | -20.8 | / | -2.0%
CCCCOC(=O)c1ccc(NC(C)=O)cc1 | 1.9% | 0.0% | 14.9 | 14.1% | -2.3%
O=C(O)Cn1c2ccccc2c2nc3ccccc3nc21 | / | / | 5.8 | / | /
CC(=O)Nc1cccc(NC(=O)CSc2nc(C3CC3)nc3ccccc23)c1 | 5.5% | 17.7% | -79.4* | 7.3% | ?
CC(NC(=O)c1ccco1)C(c1cccs1)N1CCN(c2ccc(F)cc2)CC1 (configuration not stated) | 13.4% | 6.7% | -72.3* | ? | ?
O=C(/C=C/c1ccccc1)NC(NC(=S)Nc1ccc(Cl)cc1Cl)C(Cl)(Cl)Cl (configuration not stated) | ? | 11.6µM* | -9.8 | 5.01µM* | ?
O=C(O)c1ccc(N/N=C/C2=Cc3ccccc3OC2)cc1 | -12.8% | 14.6µM* | -3.5 | ? | ?
CCc1nc2ccccc2nc1N1CCN(S(=O)(=O)c2c(C)cc(Cl)cc2C)CC1 | 20.4% | 8.2% | 78.2 | -18.5% | 1.7%
Cc1cc(C)cc(C(=O)NCC(=O)N2CCN(c3cccc(Cl)c3)CC2)c1 | 36.0% | -10.6% | -69.6* | -10.0% | 2.7%
CN(CC1CCOCC1)C(=O)c1ccc2nc(Cc3cccc(Cl)c3)oc2c1 | 16.4% | 18.4µM* | -9.8 | -9.6% | 9.7%
